Among the data in PubChem BioAssay AID686978 (National Center for Advancing Translational Sciences (NCATS), 2013) are Potency values, retold here.

Where “and” joins values, the source holds several entries; their conditions need not be identical. Equal entries are not always repeated. In all, about 420,000 compounds went through this assay and about 64,000 (15%) were called active. Roughly 27% stayed inconclusive and do not appear here. The call rests on the fitted dose curve; in most records, active means well fitted inhibition curve with a large enough effect; inconclusive means small, poorly fitted or top-dose-only effect; inactive means flat fitted curve, though single readings scatter. Not all results are given here. Entries that show only a call come without a potency. The source holds several records for some structures; these can differ, active in one and inactive in another.
Potency means the concentration at half of the fitted maximal effect.

This experiment is described as follows: qHTS for Inhibitors of human tyrosyl-DNA phosphodiesterase 1 (TDP1): qHTS in cells in absence of CPT. Further: nearly all actives have a fitted effect of over 55% in size. As to conditions: DT40 Tdp1-/- hTDP1 cells, no CPT, ATP luminescence, 48 h; activity change, negative = growth inhibition: at 46.2 µM (top of the series). Summed up:
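Luminescent ATP content (CellTiter-Glo) served as the growth readout. Knockout chicken DT40 cells expressing human TDP1 were exposed to compounds without camptothecin for a minimum 48 hr at 37 °C.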
A general note: In qHTS, concentration-response curves come from the screen itself.
Consider `O=C(COc1ccccc1)NCc1ccc2c(c1)OCO2`, for which the Potency result was “inactive”.
The entry for `COc1cccc(C(=O)NNC(=O)c2cccc(F)c2)c1` is “inactive”.
For `CCN1CCN(c2nc(Nc3cccc(F)c3)nc(N)c2[N+](=O)[O-])CC1` the value was “inactive”.
For `CC1=C(C/C=C(\C)CCCC(C)CCCC(C)CCCC(C)C)C(=O)c2ccccc2C1=O` (stereo not drawn) the value was “inactive”.
As for `C=CCN(C(=O)Nc1ccc2c(c1)nc(C)n2C)c1ccccc1`, the Potency entry was “inactive”.
As for `CN(Cc1ccccc1)c1nc2c(c(=O)[nH]c(=O)n2C)n1CCSc1nc2ccccc2[nH]1`, the Potency entry is “inactive”.
The figure for `Cc1c(C(=O)N/N=C/c2ccccc2)[nH]c2c([N+](=O)[O-])cccc12` is 0.92 µM (active).
The entry for `O=C(C(=O)N1CCN(c2ccccc2)CC1)c1ccc2c(c1)OCO2` is “inactive”; for `Cc1c(N=Nc2ccc(N(C)C)cc2)c(=O)n(-c2ccccc2)n1C` it is “inactive”; for `O=C(C1=C(O)C(=O)N(Cc2ccccc2)C1c1cccnc1)c1ccco1` (stereo not drawn) it is “inactive”.
For `CC1CCc2sc3nc(N4CCN(CCO)CC4)n4ncnc4c3c2C1` (stereo not drawn) the value was “inactive”.
Take `COc1ccc(CNC(=O)c2cc3c(=O)n4ccccc4nc3n(CC3CCCO3)c2=N)cc1` (stereo not drawn): the Potency entry was “inactive”.
The entry for `CC(C)c1ccc(NS(=O)(=O)c2ccc3[nH]cc(C(=O)NC4CCCC4)c(=O)c3c2)cc1` is “inactive”; for `O=C(Nc1nnc(COc2ccccc2)s1)Nc1ccccc1F` it is “inactive”.
The entry for `COC(=O)CN1C(=O)[C@H]2[C@@H](/C=C/c3ccccc3)N3C(=O)CN(CC4CC4)C(=O)[C@@]3(Cc3ccccc3)[C@H]2C1=O` is “inactive”; for `COc1ccccc1CNC(=O)CCCCn1c(=O)c2ccccc2n(CC(=O)Nc2cc(Cl)ccc2C)c1=O` it is 10.3 µM (active).
The entry for `O=c1[nH]c(=O)c2nc3ccccc3nc2[nH]1` is “inactive”; for `CCN(CC(=O)NC(C)C)C(=O)c1cc(S(=O)(=O)N2CCCCC2)ccc1N1CCCCC1` it is “inactive”; for `CCn1cc(/C=C(\NC(=O)c2ccc(C)cc2)C(=O)NCCN2CCOCC2)c2ccccc21` it is “inactive”.
Take `CCOC(=O)C1=C(COC(=O)[C@H](C)NS(=O)(=O)c2ccccc2F)NC(=O)NC1C` (stereo partly drawn): the Potency result is “inactive”.
With `N#C/C(=C\c1ccc(O)c(O)c1)C(N)=O`, the Potency entry is “inactive and 29.9 µM (active)”.
Turning to `C=CCNc1nc(N)c([N+](=O)[O-])c(NC2CCCCC2)n1`, the Potency result was “inactive”.
The entry for `Cc1cc(NC(=O)CCC(=O)N(c2cccc(F)c2)C(C(=O)NC2CCCC2)c2ccncc2)no1` (stereo not drawn) is “inactive”.
For `COc1ccc(NS(=O)(=O)c2cc(NC(=O)c3ccc(S(=O)(=O)N(C)C)cc3)ccc2N2CCOCC2)cc1` the value was “inactive”.
The entry for `O=C(CSc1ccccc1)Nc1cc(Cl)ccc1Oc1ccccc1` is “inactive”.
Consider `CCOc1ccc(Cn2nnc(C(=O)NCc3ccccc3)c2N)cc1`, for which the Potency result is “inactive”.
For `CC(Oc1ccc(F)cc1)C(=O)Nc1cc(S(=O)(=O)N2CCOCC2)ccc1N1CCN(C)CC1` (stereo not drawn) the value was “inactive”; for `COc1ccccc1C1/C(=C(/O)c2ccc(C)cc2)C(=O)C(=O)N1Cc1ccco1` (stereo not drawn), “inactive”.
The figure for `C=CCC[C@H](CCCCC)OC(=O)/C=C/[C@H](O)[C@@H](O)C[C@@H](O)CC=C` is 14.6 µM (active); for `CCOC(=O)[C@]12CCCC=C1N(CCC1=CCCCC1)C(=O)[C@H](CC(=O)N1CCOCC1)C2` it is 16.4 µM (active).
Regarding `CN(C(=O)COC(=O)c1cc(-c2ccco2)nc2ccccc12)C1CCS(=O)(=O)C1` (stereo not drawn), the Potency entry is “inactive”.
For `CCOC(=O)c1ccc(NC(=O)c2c(N)n(C)c(=O)[nH]c2=O)cc1`, the Potency entry is “inactive”.
Regarding `COc1ccc(/C=N/Nc2cc(N3CCOCC3)nc(C)n2)c(OC)c1`, the Potency is 20.6 µM (active).
For `COC(=O)CNC(=O)c1ccccc1F` the value was “inactive”; for `O=C(COC(=O)c1ccc[nH]c1=O)Nc1ccc2c(c1)OC(F)(F)O2`, “inactive”; for `CSCC[C@H](NC(=O)NC1CCCC1)C(=O)O`, “inactive”.
For `CCOC(=O)N1CCN(c2cc(C)c([N+](=O)[O-])cc2F)CC1`, the Potency was 16.4 µM (active).
The figure for `O=C(COC(=O)Cn1cnc2ccccc21)Nc1cccc2c1C(=O)c1ccccc1C2=O` is 9.2 µM (active).
The entry for `COc1ccccc1-c1nc(SC)n[nH]1` is “inactive”; for `Nc1cc(N)nc(SCc2ccc(Cl)cc2)n1` it is “inactive”; for `COc1ccccc1-c1ccnc(-n2ncc(C(=O)NCCc3ccncc3)c2C)n1` it is “inactive”.
In the case of `C=C[C@](C)(O)CCC1C(=C)CCC2[C@@](C)(CO)CCC[C@@]12C` (stereo partly drawn), the Potency was 18.4 µM (active).
For `CC(C)N=C1CCCC1C(=S)SSC(=S)C1CCCC1=NC(C)C` (stereo not drawn) the value was 0.164 µM (active); for `CCOc1cc2[nH]c(=O)n(CCC(=O)NCc3ccc(OC)cc3)c(=O)c2cc1OCC`, “inactive”.
The entry for `O=C(NCc1cccnc1)c1cnc2ccccc2n1` is “inactive”.
For `CC(C)=CC1C(C(=O)O)C1(C)C` (stereo not drawn) the value was “inactive”.
Regarding `COC(=O)C1=C[C@@H](C(=O)OC)[C@@H]2C3=C(C(=O)[C@]2(C)NC(=O)c2ccccc2)[C@H](C)n2c(=O)n(C)c(=O)n2[C@@H]3C1`, the Potency entry was “inactive”.
For `Cc1cc2oc3ccc(NCCC4CCCN4C)cc3c(=O)c2cc1C` (stereo not drawn), the Potency is 16.4 µM (active).
For `CN(C)S(=O)(=O)c1cccc(NC(=O)COC(=O)C2(c3ccccc3F)CCCC2)c1` the value was 13 µM (active).
For `NC(=O)c1cc(-c2cccnc2)nc2ccc(Br)cc12`, the Potency result is “inactive”.
The figure for `Cc1cc(C(=O)COc2ccc(Br)cc2F)c(C)n1C1CC1` is 3.26 µM (active); for `CC(=NNC(N)=O)C1CC2CCC1CC2` (stereo not drawn) it is “inactive”; for `CCCCn1c(=N)c(S(=O)(=O)c2ccccc2)cc2c(=O)n3cccc(C)c3nc21` it is “inactive”.
The entry for `CC1CN(C(=O)COC(=O)c2cccc(NS(=O)(=O)c3ccccc3)c2)CC(C)O1` (stereo not drawn) is “inactive”; for `Cn1c(NCc2cccnc2)nc2cc(-c3ccc(F)cc3)sc2c1=O` it is “inactive”.
For the molecule `COC(=O)c1ccc2c(=O)n(CC3CCCO3)c(=S)[nH]c2c1` (stereo not drawn), the Potency result is “inactive”.
The entry for `CCc1ccc(N2C(=O)CN(S(=O)(=O)CC)CC2(C)C(=O)NC2CCCCC2)cc1` (stereo not drawn) is “inactive”; for `Cc1cccc(C(=O)Nc2ccccc2-c2nnn(CC(=O)Nc3ccc4c(c3)OCCO4)n2)c1` it is “inactive”; for `CC(=O)OC1CCC2(C)C(=CCC3C4CC(=O)N(O)C(=O)C4(C)CCC32)C1` (stereo not drawn) it is 5.17 µM (active).
The figure for `S=c1[nH]nc(-c2cccnc2)n1/N=C/C(Cl)=C\c1ccccc1` is 23.1 µM (active); for `CCOC(=O)CNC(=O)CSc1ncccc1-c1nc2ccccc2[nH]1` it is “inactive”.
For `CN(CC(=O)NC1CCCCC1)S(=O)(=O)c1ccc(Br)s1`, the Potency entry was “inactive”.
The figure for `COc1ccc(CCNCc2c(-c3ccccc3)n(C)c3ccccc23)cc1` is 16.4 µM (active); for `O=C(NCC(F)(F)F)Nc1nnc(C(F)(F)F)s1` it is “inactive”; for `COc1ccc(C(=O)NCC[N+](C)(C)C)cc1` it is “inactive”.
For `Cc1cc(C)n2nc(C(=O)OC(C)C(=O)c3cc(C)c(C)cc3C)nc2n1` (stereo not drawn) the value was “inactive”; for `Brc1cc(Br)c(Oc2cc(Br)c(Br)cc2Br)cc1Br`, “inactive”; for `CCOC(=O)N1CCC(NC(=O)c2cnn3ccccc23)CC1`, “inactive”.
For `CSCC[C@H](NC(=O)N1CCn2c1nc1ccccc12)C(=O)NCc1ccc2c(c1)OCO2` the value was “inactive”.
As to `O=c1cc(N2CCN(Cc3ccccc3)CC2)c(-c2ccccc2)n[nH]1`, the Potency entry is “inactive”.
For `COc1cccc(/C=C/C(=O)OCC(=O)N2CCCc3ccccc32)c1` the value was “inactive”; for `Cc1ccc(C(=O)Cn2cccn2)cc1`, “inactive”.
Turning to `COc1ccccc1CN1CC(C(=O)NCCc2cn[nH]c2)CCC1=O` (stereo not drawn), the Potency entry is “inactive”.
The entry for `O=S(=O)(c1ccc(Sc2nnc3ccccn23)nc1)N1CCOCC1` is “inactive”; for `CN(C)Cc1c(C(=O)N/N=C/c2ccccc2OCc2ccc(F)cc2)nnn1-c1nonc1N` it is “inactive”; for `CC1(C)C/C(=C(/C#N)C(N)=O)CCO1` it is “inactive”.
The figure for `COC(=O)[C@@]1(Cc2ccc(OC)cc2)[C@H]2c3cc(C(=O)N4CCCC4)n(Cc4ccc(OC(F)(F)F)cc4)c3C[C@H]2CN1C(=O)c1ccccc1` is 18.4 µM (active); for `O=C(Nc1ccccn1)C1CCN(S(=O)(=O)c2ccc3c(c2)OCCO3)CC1` it is “inactive”.
The entry for `C[C@H](CO)N1C[C@H](C)[C@@H](CN(C)S(=O)(=O)c2ccc(F)cc2)Oc2ccc(NC(=O)CCC(F)(F)F)cc2C1=O` is “inactive”; for `CCC(C)C1(C2CCCC2)NC(=O)NC1=O` (stereo not drawn) it is “inactive”; for `Cc1cccc(OCC(=O)NC2CC(C)(C)NC(C)(C)C2)c1` it is “inactive”.
For the molecule `Cc1ccc(NC(=O)CSc2nnc(-c3cnccn3)n2Cc2ccco2)cc1C`, the Potency entry was “inactive”.
For `CSc1sc(C)cc1C1C(C#N)=C(N)N(c2cccnc2)C2=C1C(=O)CCC2` (stereo not drawn) the value was 11.6 µM (active); for `O=S(=O)(c1cccs1)N1CCc2ccccc2C1`, “inactive”; for `CCOC(=O)C(C)N(c1ccccc1Cl)S(C)(=O)=O` (stereo not drawn), “inactive”.
The entry for `Cc1cc(NC(=O)OC(C)C)ccc1-c1ccc(NC(=O)OC(C)C)cc1C` is “inactive”.
The figure for `OCCn1c(-c2ccccc2)csc1=Nc1ccccc1` is 16.4 µM (active).
With `CN(CC(=O)Nc1c(Cl)cccc1Cl)C(=O)c1ccncc1`, the Potency result was “inactive”.
Take `O=C(OCc1nnc(-c2ccccc2)o1)c1ccc2c(c1)C(=O)N(CCc1ccccc1)C2=O`: the Potency entry is “inactive”.
As for `CC(C)c1ccc(NC(=O)Cn2ncc3ccccc32)cc1`, the Potency entry was “inactive”.
The figure for `Cc1ccc(S(=O)(=O)N(CC(=O)Nc2ccc(Cl)cc2Cl)c2ccccc2C)cc1` is 11.6 µM (active); for `O=C(Nc1nnc([C@H]2C[C@H](O)[C@@H](CO)O2)s1)c1cccc(Cl)c1` it is “inactive”; for `CC(=O)Oc1ccc(-c2nc3c(C)cccc3c(=O)o2)cc1` it is “inactive”.
The entry for `COC(=O)CC1=NN(c2nc(C)cc(C)n2)C(=O)C1` is “inactive”; for `Cc1cccc(NC(=O)c2cccnc2Cl)n1` it is “inactive”; for `COc1ccc(-c2nc3ccccc3n2CCC(C)C)cc1OC` it is 25.9 µM (active).
The entry for `Cc1ccc2c(cnn2C(=O)CCC(=O)NC2CCCC2)c1` is “inactive”; for `CC(C)c1cc(C(=O)N/N=C/c2ccoc2)c(O)c(C(C)C)c1` it is “inactive”.
